# Laboratory results as given in PubChem BioAssay (Tox21).
# Unmarked numbers belong to inactive results. Results filed as inconclusive are left out. Entries that show only a call come without a potency. Calls of active or inactive are those of the source. Unless noted, the call rests on the fitted dose curve; in most records, active means well fitted curve in the direction sought with a large enough effect in the repeat runs; inconclusive means weak or mixed curves; inactive means no such curve, though single readings can be large; an effect the other way counts as inactive or inconclusive.
# Assays:
# [1] = qHTS assay to identify small molecule antagonists of the constitutive androstane receptor (CAR) signaling pathway - cell viability counter screen (AID 1224837); further: nearly all actives have a fitted effect of over 45% in size; further: potency means the concentration at half of the fitted maximal effect
# How it was run: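 CITCO at 50 nM final was added alongside compounds (15 concentrations) to double-stable hCAR/CYP2B6-2.2kb HepG2 cells. Following 23 hr at 37 C, cell viability was quantified by CellTiter-Fluor fluorescence intensity.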
# [2] = molecular target: Nuclear receptor subfamily 1 group I member 3 (Homo sapiens) (UniProt Q14994); assay: qHTS assay to identify small molecule antagonists of the constitutive androstane receptor (CAR) signaling pathway (AID 1224838); further: nearly all actives have a fitted effect of over 40% in size; further: potency means the concentration at half of the fitted maximal effect
# Chain of Nuclear receptor subfamily 1 group I member 3 (Homo sapiens) (Q14994 whole entry, looked up): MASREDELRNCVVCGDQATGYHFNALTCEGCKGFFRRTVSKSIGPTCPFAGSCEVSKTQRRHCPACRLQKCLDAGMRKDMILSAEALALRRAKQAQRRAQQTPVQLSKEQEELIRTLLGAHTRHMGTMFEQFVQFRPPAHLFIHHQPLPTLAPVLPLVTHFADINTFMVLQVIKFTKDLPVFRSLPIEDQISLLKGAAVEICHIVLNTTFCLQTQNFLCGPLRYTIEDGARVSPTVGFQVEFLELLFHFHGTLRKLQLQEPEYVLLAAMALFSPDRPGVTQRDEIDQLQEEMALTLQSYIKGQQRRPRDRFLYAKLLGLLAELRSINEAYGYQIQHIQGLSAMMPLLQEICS
# How it was run: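 Inhibition of CITCO-driven (50 nM final) CYP2B6 reporter expression is measured in HepG2 cells stably carrying hCAR. Fifteen compound concentrations are applied for 24 h at 37 C, followed by luciferase luminescence.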
# [3] = molecular target: Nuclear receptor subfamily 1 group I member 3 (Homo sapiens) (UniProt Q14994); assay: qHTS assay to identify small molecule agonists of the constitutive androstane receptor (CAR) signaling pathway (AID 1224839); further: nearly all actives have a fitted effect of over 15% in size; further: potency means the concentration at half of the fitted maximal effect
# How it was run: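 Luminescent ONE-Glo read-out after 24 hr, 37 C exposure of double-stable HepG2-CYP2B6-hCAR reporter cells to a 15-point compound series, in the presence of 0.75 uM PK11195 (final).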
# [4] = qHTS assay to identify small molecule antagonists of the estrogen related receptor signaling pathway with the pleiotropic PPARgamma coactivator (PGC) from Tox21 10K library - cell viability counter screen (AID 1224840; active means well fitted cell-killing curve with a large enough effect in the repeat runs, not every such curve was filed as active; further: nearly all actives have a fitted effect of over 40% in size; further: potency means the concentration at half of the fitted maximal effect)
# How it was run: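 Readout: fluorescence intensity from CellTiter-Fluor after 30 min at 37 C/5% CO2. Preceded by 17.5 h treatment of PGC/ERR cells with DMSO-dissolved compounds, added 6 h post-seeding.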
# [5] = qHTS assay to identify small molecule antagonists of the estrogen related receptor signaling pathway with the pleiotropic PPARgamma coactivator (PGC) from Tox21 10K library (AID 1224841; call rule not given here; further: actives are mostly falling curves and most rising ones were filed inactive; nearly all actives have a fitted effect of over 50% in size; further: potency means the concentration at half of the fitted maximal effect)
# How it was run: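 One-Glo luminescence, measured after half an hour at room temperature, quantified reporter output of PGC/ERR cells. These had been plated at 2,000 per well, incubated 6 h, dosed with compounds in DMSO, then kept 18 h at 37 C.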
# [6] = molecular target: Thyrotropin receptor (Homo sapiens) (UniProt P16473); assay: qHTS assay to identify small molecule agonists of the thyroid stimulating hormone receptor (TSHR) signaling pathway (AID 1224843; calls by dose curve; further: nearly all actives have a fitted effect of over 45% in size; further: potency means the concentration at half of the fitted maximal effect)
# Chain of Thyrotropin receptor (Homo sapiens) (P16473 whole entry, looked up): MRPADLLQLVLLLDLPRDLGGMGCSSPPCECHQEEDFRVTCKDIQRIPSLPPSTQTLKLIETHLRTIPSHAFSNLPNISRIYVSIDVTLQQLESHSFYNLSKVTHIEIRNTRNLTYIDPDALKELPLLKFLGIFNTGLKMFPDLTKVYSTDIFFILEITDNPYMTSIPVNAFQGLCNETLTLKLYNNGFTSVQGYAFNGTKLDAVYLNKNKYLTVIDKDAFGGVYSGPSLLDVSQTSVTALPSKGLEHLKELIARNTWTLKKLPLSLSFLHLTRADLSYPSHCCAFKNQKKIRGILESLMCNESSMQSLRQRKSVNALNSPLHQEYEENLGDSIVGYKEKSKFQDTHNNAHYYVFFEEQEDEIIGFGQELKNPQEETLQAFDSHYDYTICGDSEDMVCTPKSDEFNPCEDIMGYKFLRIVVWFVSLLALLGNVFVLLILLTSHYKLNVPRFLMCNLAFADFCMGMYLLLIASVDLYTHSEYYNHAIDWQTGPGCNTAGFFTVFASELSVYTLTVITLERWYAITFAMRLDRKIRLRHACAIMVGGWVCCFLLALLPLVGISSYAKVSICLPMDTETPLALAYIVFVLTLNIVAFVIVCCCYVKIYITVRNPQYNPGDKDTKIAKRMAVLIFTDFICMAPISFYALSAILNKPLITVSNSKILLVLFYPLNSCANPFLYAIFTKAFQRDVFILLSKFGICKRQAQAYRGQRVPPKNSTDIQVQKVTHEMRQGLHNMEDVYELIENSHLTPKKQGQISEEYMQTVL
# How it was run: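 Agonist activity read as cAMP rise via d2/cryptate HTRF competition, 1 h room-temperature detection, in HEK293 cells expressing TSHR. Fifteen-point titrations, each run in triplicate, with a 30 min room-temperature incubation beforehand.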
# [7] = qHTS assay to identify small molecule agonists of the hypoxia (HIF-1) signaling pathway (AID 1224846; active means well fitted activation curve with a large enough effect in the signal ratio in the repeat runs, not every such curve was filed as active; the % refers to the signal ratio)
# How it was run: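 ME-180 HRE-bla reporter cells; compounds in DMSO, 17 h at 37C; read-out beta-lactamase via CCF4-AM FRET.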
# [8] = qHTS assay to identify small molecule antagonists of the estrogen related receptor (ERR) signaling pathway from Tox21 library (AID 1224848); further: nearly all actives have a fitted effect of over 50% in size; further: potency means the concentration at half of the fitted maximal effect
# How it was run: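 Luciferase luminescence (ONE-Glo, 30 min room temperature) was the read-out. Cells of the NTP-supplied ERR line, 2,000 per well, were given 6 h at 37 C before compound addition in DMSO and 18 h exposure at 37 C.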
# [9] = qHTS assay to identify small molecule agonists of the estrogen related receptor (ERR) signaling pathway from Tox21 library (AID 1224849; calls by dose curve; further: nearly all actives have a fitted effect of over 15% in size); conditions: ERR reporter cell line, ONE-Glo luciferase, 18 h; at 92.4 µM (top of the series) unless noted
# How it was run: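 Luciferase activity in ERR pathway reporter cells served as the agonist readout; exposure lasted 18 h at 37 C, with ONE-Glo detection after 30 min at room temperature.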
# [10] = qHTS RealTime-Glo MT Cell Viability Assay in HepG2 cells - 24 hour (AID 1224867); further: nearly all actives have a fitted effect of over 50% in size; further: potency means the concentration at half of the fitted maximal effect
# How it was run: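 HepG2 cells (600/well) were dispensed with RealTime-Glo reagents, incubated 5 h at 37 °C, then treated with compounds in DMSO for up to 40 h. Nonlytic NanoLuc luminescence reflecting viable cells was read at each stated time point.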
# [11] = A CellTox Green Cytotoxicity Assay to monitor cytotoxicity in HEK293 cells - 0 hour (AID 1224869); further: nearly all actives have a fitted effect of over 50% in size
# How it was run: (§1)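 Real-time, in one plate: 600 HEK293 cells/well with dead-cell DNA dye, pinned compound after 5 h, 37 C incubation over 40 h; viable cells give no appreciable fluorescence.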
# [12] = qHTS RealTime-Glo MT Cell Viability Assay in HepG2 cells - 40 hour (AID 1224870); further: nearly all actives have a fitted effect of over 50% in size; further: potency means the concentration at half of the fitted maximal effect
# How it was run: (§2)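 Real-time viability: cells seeded at 600 per well together with NanoLuc and cell-permeant prosubstrate, compounds added after 5 h incubation. Luminescence tracked at 0, 8, 16, 24, 32 and 40 h of exposure.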
# [13] = A CellTox Green Cytotoxicity Assay to monitor cytotoxicity in HEK293 cells - 40 hour (AID 1224871); further: nearly all actives have a fitted effect of over 45% in size
# How it was run: as §1
# [14] = qHTS RealTime-Glo MT Cell Viability Assay in HepG2 cells - 8 hour (AID 1224873); further: nearly all actives have a fitted effect of over 55% in size; further: potency means the concentration at half of the fitted maximal effect
# How it was run: as §2
# [15] = qHTS assay to identify small molecule agonists of the estrogen related receptor signaling pathway with the pleiotropic PPARgamma coactivator (PGC) from Tox21 10K library (AID 1224842); further: nearly all actives have a fitted effect of over 15% in size
# How it was run: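 Luminescence from One-Glo (30 min, room temperature) measured after PGC/ERR cells had 18 h at 37 C with pinned compound (23 nL in DMSO). Cells had been seeded at 2,000 per well and pre-incubated 6 h.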
# [16] = qHTS assay to identify small molecule agonists of H2AX - cell viability counter screen (AID 1224847; calls by dose curve;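 further: wild-type CHO-K1 cells; top concentration of the series differs between compounds; nearly all actives have a fitted effect of over 30% in size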)
# How it was run: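 Counter-screen for viability: CellTiter-Glo ATP luminescence read after 3 h compound treatment (15-point titration, 0.76% DMSO final) of CHO-K1 cells at 37C, with 30 min room-temperature reagent incubation.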
# [17] = qHTS assay to identify small molecule agonists of the hypoxia (HIF-1) signaling pathway - cell viability counter screen (AID 1224844; calls by dose curve; further: nearly all actives have a fitted effect of over 50% in size; further: potency means the concentration at half of the fitted maximal effect)
# How it was run: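 In this counter screen, HRE-bla ME-180 cell viability after 17 hrs of compound exposure at 37C was read by CellTiter-Glo luminescence, multiplexed with the beta-lactamase reporter measurement.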
# [18] = qHTS assay to identify small molecule agonists of H2AX (AID 1224845; active means well fitted activation curve with a large enough effect in the signal ratio in the repeat runs, not every such curve was filed as active; the % refers to the signal ratio)
# How it was run: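 Phospho-H2AX Ser139 measured by HTRF (ex 320 nm; em 665 and 620 nm) after 24 hr antibody incubation. Compounds, 15 concentrations, 0.76% DMSO, were applied to CHO-K1 cells for 3hr at 37C before lysis.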
# [19] = qHTS RealTime-Glo MT Cell Viability Assay in HEK293 cells - 32 hour (AID 1224868); further: nearly all actives have a fitted effect of over 50% in size; further: potency means the concentration at half of the fitted maximal effect
# How it was run: (§3)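 HEK293 cells seeded with NanoLuc/prosubstrate reagent, rested 5 h at 37 C, then dosed and kept at 37 C up to 40 h. Nonlytic real-time luminescence from viable cells read at 0, 8, 16, 24, 32 and 40 h.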
# [20] = qHTS RealTime-Glo MT Cell Viability Assay in HEK293 cells - 16 hour (AID 1224872); further: nearly all actives have a fitted effect of over 50% in size; further: potency means the concentration at half of the fitted maximal effect
# How it was run: as §3
SMILES,Potency [1],Potency [2],Potency [3],Potency [4],Potency [5],Potency [6],Potency [7],Potency [8],"activity change, positive = activation [9]",Potency [10],Potency [11],Potency [12],Potency [13],Potency [14],Potency [15],Potency [16],Potency [17],Potency [18],Potency [19],Potency [20]
O=C1c2ccccc2C(=O)c2c(Cl)cccc21,inactive,inactive,28.9 µM (active),inactive,inactive,inactive,inactive,inactive,1.21% [at 42.5 µM],inactive,inactive,inactive,inactive,inactive,,,,,,
CC(C)(C)C1=CC(=O)C(C(C)(C)C)=CC1=O,inactive,inactive,21.1 µM (active),inactive,inactive,9.44 µM (active),inactive,inactive,-2.14% [at 42.5 µM],inactive,inactive,,,inactive,inactive,inactive,,,,
O=C1C=CC(=O)N1c1cccc(N2C(=O)C=CC2=O)c1,61.1 µM (active),61.1 µM (active),inactive,34.4 µM (active),77 µM (active),5.45 µM (active),,68.6 µM (active),-72.9%,15.5 µM (active),inactive,17.4 µM (active),,21.9 µM (active),inactive,,11 µM (active),inactive,9.77 µM (active),
c1ccc2occc2c1,inactive,inactive,inactive,inactive,inactive,13.7 µM (active),inactive,inactive,3.98%,inactive,inactive,inactive,inactive,inactive,inactive,inactive,inactive,inactive,inactive,inactive
[Cl][Sc]([Cl])[Cl],inactive,inactive,inactive,inactive,,inactive,inactive,inactive,0.963%,inactive,inactive,inactive,inactive,inactive,,,inactive,inactive,inactive,inactive
CCOC=C(C(=O)OCC)C(=O)OCC,inactive,inactive,inactive,inactive,,inactive,inactive,,,inactive,inactive,inactive,inactive,inactive,,inactive,inactive,,inactive,inactive
O=C1CCCCCCCCCCCCCC1,inactive,inactive,30.6 µM (active),inactive,inactive,inactive,,inactive,1.09%,inactive,inactive,inactive,,inactive,inactive,inactive,,,inactive,
CCCCCc1ccc(O)cc1,inactive,inactive,54.5 µM (active),inactive,inactive,inactive,,inactive,1.58%,,inactive,inactive,,inactive,inactive,,,,,
C=COCCCC,inactive,inactive,inactive,inactive,,inactive,inactive,,,,inactive,inactive,inactive,inactive,,,inactive,inactive,,
C=CCc1cc(S(=O)(=O)c2ccc(O)c(CC=C)c2)ccc1O,inactive,inactive,inactive,inactive,,inactive,,61.1 µM (active),-45.3%,,inactive,,inactive,,inactive,,,,27.5 µM (active),
CCc1cccc(C)c1N(C(=O)CS(=O)(=O)O)C(C)COC (stereo not given),inactive,inactive,inactive,inactive,,inactive,inactive,,,inactive,inactive,inactive,inactive,inactive,,inactive,inactive,inactive,inactive,inactive
CCCCCCCCCCCCCCCCC(C(=O)O)C(O)(CC(=O)O)C(=O)O (stereo not given),inactive,inactive,inactive,inactive,inactive,inactive,,inactive,-3.01% [at 42.5 µM],inactive,inactive,inactive,,inactive,inactive,inactive,,inactive,inactive,inactive
CCOC(=O)OC(=O)OCC,inactive,inactive,,inactive,,inactive,inactive,,,inactive,inactive,inactive,inactive,inactive,,inactive,inactive,,inactive,inactive
CCc1cccc(C)c1N(C(=O)C(=O)O)C(C)COC (stereo not given),inactive,inactive,,inactive,,inactive,inactive,,,inactive,inactive,inactive,inactive,inactive,,inactive,inactive,inactive,inactive,inactive
CC/C(=C(/c1ccc(O)cc1)c1ccc(OCCN(C)C)cc1)c1ccccc1,32 µM (active),35.9 µM (active),,32 µM (active),,,,18 µM (active),-77.3% [at 42.5 µM],18.2 µM (active),inactive,12.9 µM (active),,28.8 µM (active),inactive,,,,9.11 µM (active),12.9 µM (active)
